Assay [1] in a line: NCI Yeast Anticancer Drug Screen. Data for the rad50 strain (AID 155).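 Note: 0% = growth of vehicle-only cultures of the same strain.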 The conditions noted are these: S. cerevisiae rad50 strain growth inhibition, active compounds read high. In a few lines: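 Compounds were tested on a yeast strain with an engineered DNA damage repair alteration; the reported value is growth inhibition normalised to vehicle treatment.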
Assay [2] in a line: NCI Yeast Anticancer Drug Screen. Data for the mec2-1 strain (AID 157). The conditions noted are these: S. cerevisiae mec2-1 strain, active compounds read high. In a few lines:
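Strain: mec2-1 (DNA repair/cell cycle alteration). Compound exposure, then growth measured; inhibition expressed relative to vehicle.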

A short description of assay [3]: NCI Yeast Anticancer Drug Screen. Data for the sgs1 mgt1 strain (AID 161).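 Note: 0% = growth of cultures given vehicle only.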 The conditions noted are these: S. cerevisiae sgs1 mgt1 strain, active compounds read high. The essentials: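 Test agents were incubated with a DNA-repair-mutant yeast strain. Growth was then read and compared against vehicle-treated controls.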
A short description of assay [4]: NCI Yeast Anticancer Drug Screen. Data for the cln2 rad14 strain (AID 165).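 Note: 0% = growth equal to vehicle treated cultures.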 The conditions noted are these: S. cerevisiae cln2 rad14 strain, active compounds read high. The essentials: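 Compounds are applied to the cln2 rad14 yeast strain, and growth is then compared with that of vehicle-treated cultures to give inhibition.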
A short description of assay [5]: NCI Yeast Anticancer Drug Screen. Data for the bub3 strain (AID 167). The conditions noted are these: S. cerevisiae bub3 mutant strain, active compounds read high. The essentials: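 Growth of a checkpoint-deficient yeast mutant is measured after compound exposure. Values represent inhibition relative to vehicle.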
A short description of assay [6]: NCI Yeast Anticancer Drug Screen. Data for the mlh1 rad18 strain (AID 175). The conditions noted are these: S. cerevisiae mlh1 rad18 strain growth inhibition, active compounds read high. The essentials: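 Read-out is yeast growth inhibition, calculated against vehicle-only controls. The compound was applied to a strain engineered with DNA damage repair alterations.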
Setting [7] is: at 5.0 µM (retest, dose inferred, filed as 0.5).
[8] abbreviates: at 50.0 µM (retest, dose inferred, filed as 5.0).

Compounds without any hit were thinned out: in the full panel of roughly 79,000, 15% have a hit. A number with no mark means an inactive call. Activity calls are given as the source filed them. Cut-off read from the data, not from the text of the source: active = growth inhibition above about 70%; inactive = the rest.

Consider `COc1ccccc1NC(=O)CC(=O)N1N=C(c2ccccc2)C(N=Nc2ccc(Cl)cc2)C1=O` (stereo not given), for which the growth inhibition was 20% in assay [1] (setting [7]); 20% in assay [1] (setting [8]); -5.1% in assay [1] (at 50.0 µM); 21% in assay [2] (setting [7]); 21% in assay [2] (setting [8]); 0.6% in assay [2] (at 50.0 µM). In addition, the growth inhibition in assay [3] (setting [7]) is 25%; in assay [3] (setting [8]), 25%; in assay [3] (at 50.0 µM) it was -2%; in assay [4] (setting [7]), 12%; in assay [4] (setting [8]) it was 12%; in assay [4] (at 50.0 µM), -41.2%. The growth inhibition in assay [5] (setting [7]) was 15%; in assay [5] (setting [8]), 15%; in assay [5] (at 50.0 µM) it was 1%; in assay [6] (setting [7]), 6%; in assay [6] (setting [8]) it was 6%; in assay [6] (at 50.0 µM) it was -8.05%.

With `COC(OC)C1C2C3C=CC(C4C(=O)OC(=O)C34)C12` (stereo not given), the growth inhibition is -5% in assay [1] (setting [7]); 0% in assay [1] (setting [8]); 76.5% (active) in assay [1] (at 50.0 µM); -16% in assay [2] (setting [7]); -4% in assay [2] (setting [8]); 98.4% (active) in assay [2] (at 50.0 µM). In addition, the growth inhibition was -15% in assay [3] (setting [7]); -13% in assay [3] (setting [8]); 29.4% in assay [3] (at 50.0 µM); -2% in assay [4] (setting [7]); -5% in assay [4] (setting [8]); 98.3% (active) in assay [4] (at 50.0 µM). The growth inhibition in assay [5] (setting [7]) is 0%; in assay [5] (setting [8]), 14%; in assay [5] (at 50.0 µM), 97.2% (active); in assay [6] (setting [7]), 6%; in assay [6] (setting [8]), 2%; in assay [6] (at 50.0 µM), 98.6% (active).

Take `COc1cc(/C=C2\Sc3scc(-c4cccc([N+](=O)[O-])c4)[n+]3C2=O)cc(OC)c1OC`: the growth inhibition in assay [1] (setting [7]) is 1%; in assay [1] (setting [8]), 94% (active); in assay [1] (at 50.0 µM), 99% (active); in assay [2] (setting [7]) it was -1%; in assay [2] (setting [8]) it was 82% (active); in assay [2] (at 50.0 µM), 99% (active). Further, the growth inhibition in assay [3] (setting [7]) is 13%; in assay [3] (setting [8]) it was 40%; in assay [3] (at 50.0 µM), 86.2% (active); in assay [4] (setting [7]), -26%; in assay [4] (setting [8]), 91% (active); in assay [4] (at 50.0 µM), 98.4% (active). The growth inhibition is -10% in assay [5] (setting [7]); 95% (active) in assay [5] (setting [8]); 99.1% (active) in assay [5] (at 50.0 µM); 5% in assay [6] (setting [7]); 73% (active) in assay [6] (setting [8]); 99% (active) in assay [6] (at 50.0 µM).

Regarding `CC1(C)CC(=O)C(CSC(=O)c2ccccc2)=C(O)C1`, the growth inhibition in assay [1] (setting [7]) was -1%; in assay [1] (setting [8]), 17%; in assay [1] (at 50.0 µM), -13.9%; in assay [2] (setting [7]) it was -2%; in assay [2] (setting [8]), -1%; in assay [2] (at 50.0 µM) it was -5.45%. In addition, the growth inhibition in assay [3] (setting [7]) was -4%; in assay [3] (setting [8]) it was -3%; in assay [3] (at 50.0 µM) it was 3.05%; in assay [4] (setting [7]), -2%; in assay [4] (setting [8]) it was -11%; in assay [4] (at 50.0 µM), 45.6%. Moreover, the growth inhibition in assay [5] (setting [7]) was -2%; in assay [5] (setting [8]) it was -2%; in assay [5] (at 50.0 µM), -27.6%; in assay [6] (setting [7]) it was -7%; in assay [6] (setting [8]) it was 15%; in assay [6] (at 50.0 µM) it was -6.2%.

For `c1ccc(CCCCc2ccncc2)cc1`, the growth inhibition in assay [1] (setting [7]) is 1%; in assay [1] (setting [8]) it was 28%; in assay [1] (at 50.0 µM) it was 87.3% (active); in assay [2] (setting [7]) it was 1%; in assay [2] (setting [8]) it was 13%; in assay [2] (at 50.0 µM), 46.2%. Also, the growth inhibition in assay [3] (setting [7]) was 0%; in assay [3] (setting [8]), 47%; in assay [3] (at 50.0 µM) it was 94% (active); in assay [4] (setting [7]), 5%; in assay [4] (setting [8]), 11%; in assay [4] (at 50.0 µM), 63.6%. Besides, the growth inhibition in assay [5] (setting [7]) was 24%; in assay [5] (setting [8]), 81% (active); in assay [5] (at 50.0 µM), 93.5% (active); in assay [6] (setting [7]), -3%; in assay [6] (setting [8]) it was 18%; in assay [6] (at 50.0 µM), 88.5% (active).

Regarding `CCCC(=O)c1cc(O)c(O)c(CN(C)Cc2cc(Cl)cc(C)c2O)c1O`, the growth inhibition in assay [1] (setting [7]) is -8%; in assay [1] (setting [8]), 91% (active); in assay [1] (at 50.0 µM), 55%; in assay [2] (setting [7]), 3%; in assay [2] (setting [8]), 97% (active); in assay [2] (at 50.0 µM), 52.5%. In addition, the growth inhibition in assay [3] (setting [7]) is -11%; in assay [3] (setting [8]) it was 94% (active); in assay [3] (at 50.0 µM), 50.5%; in assay [4] (setting [7]), -16%; in assay [4] (setting [8]) it was 90% (active); in assay [4] (at 50.0 µM), 60.6%. Further, the growth inhibition in assay [5] (setting [7]) was -7%; in assay [5] (setting [8]), 97% (active); in assay [5] (at 50.0 µM) it was 49%; in assay [6] (setting [7]) it was 19%; in assay [6] (setting [8]), 96% (active); in assay [6] (at 50.0 µM), 54.5%.

Turning to `O/N=C(/CCc1ccccc1)c1ccccc1`, the growth inhibition is 7% in assay [1] (setting [7]); 84% (active) in assay [1] (setting [8]); 97.1% (active) in assay [1] (at 50.0 µM); 2% in assay [2] (setting [7]); 70% (active) in assay [2] (setting [8]); 97% (active) in assay [2] (at 50.0 µM). Moreover, the growth inhibition is 5% in assay [3] (setting [7]); 76% (active) in assay [3] (setting [8]); 97.2% (active) in assay [3] (at 50.0 µM); -2% in assay [4] (setting [7]); 56% in assay [4] (setting [8]); 93.2% (active) in assay [4] (at 50.0 µM). Also, the growth inhibition in assay [5] (setting [7]) is -2%; in assay [5] (setting [8]), 71% (active); in assay [5] (at 50.0 µM) it was 95.7% (active); in assay [6] (setting [7]) it was 2%; in assay [6] (setting [8]), 71% (active); in assay [6] (at 50.0 µM), 97.2% (active).

On to `CCCCC1(CC)COC(c2ccccc2OC)OC1` (stereo not given), for which the growth inhibition in assay [1] (setting [7]) is -6%; in assay [1] (setting [8]), 88% (active); in assay [1] (at 50.0 µM), -28.4%; in assay [2] (setting [7]), -5%; in assay [2] (setting [8]), 88% (active); in assay [2] (at 50.0 µM), 2.45%. Moreover, the growth inhibition in assay [3] (setting [7]) was -1%; in assay [3] (setting [8]), 81% (active); in assay [3] (at 50.0 µM) it was 5.5%; in assay [4] (setting [7]), -9%; in assay [4] (setting [8]), 65%; in assay [4] (at 50.0 µM), -9.85%. The growth inhibition in assay [5] (setting [7]) is 31%; in assay [5] (setting [8]), 92% (active); in assay [5] (at 50.0 µM), 76.5% (active); in assay [6] (setting [7]), -2%; in assay [6] (setting [8]), 87% (active); in assay [6] (at 50.0 µM), -17.2%.

For the molecule `CCc1ccc(N(C(C)=O)C2=C(Cl)C(=O)c3ccccc3C2=O)cc1`, the growth inhibition in assay [1] (setting [7]) was 99% (active); in assay [1] (setting [8]), 99% (active); in assay [1] (at 50.0 µM) it was 98.4% (active); in assay [2] (setting [7]), 100% (active); in assay [2] (setting [8]) it was 99% (active); in assay [2] (at 50.0 µM), 91% (active). Moreover, the growth inhibition in assay [3] (setting [7]) was 100% (active); in assay [3] (setting [8]), 100% (active); in assay [3] (at 50.0 µM), 99.2% (active); in assay [4] (setting [7]), 99% (active); in assay [4] (setting [8]), 99% (active); in assay [4] (at 50.0 µM), 77% (active). In addition, the growth inhibition in assay [5] (setting [7]) was 99% (active); in assay [5] (setting [8]), 100% (active); in assay [5] (at 50.0 µM), 67.9%; in assay [6] (setting [7]), 100% (active); in assay [6] (setting [8]) it was 99% (active); in assay [6] (at 50.0 µM) it was 98.7% (active).

As for `S=C(CSc1ccccc1)Nc1cccc2ccccc12`, the growth inhibition is 15% in assay [1] (setting [7]); 82% (active) in assay [1] (setting [8]); 77% (active) in assay [1] (at 50.0 µM); -12% in assay [2] (setting [7]); 51% in assay [2] (setting [8]); 28.4% in assay [2] (at 50.0 µM). In addition, the growth inhibition in assay [3] (setting [7]) was -4%; in assay [3] (setting [8]), 67%; in assay [3] (at 50.0 µM) it was 31.3%; in assay [4] (setting [7]) it was -11%; in assay [4] (setting [8]), 72% (active); in assay [4] (at 50.0 µM), 58.5%. Also, the growth inhibition is 4% in assay [5] (setting [7]); 81% (active) in assay [5] (setting [8]); 81.7% (active) in assay [5] (at 50.0 µM); 1% in assay [6] (setting [7]); 81% (active) in assay [6] (setting [8]); 79.5% (active) in assay [6] (at 50.0 µM).

The record behind these values is PubChem BioAssay (NCI).
